Inconclusive results are not listed. Calls of active or inactive are those of the source. Unless noted, the call rests on the fitted dose curve; in most records, active means well fitted curve in the direction sought with a large enough effect in the repeat runs; inconclusive means weak or mixed curves; inactive means no such curve, though single readings can be large; an effect the other way counts as inactive or inconclusive.
Columns and labels:
[1] = qHTS assay to identify small molecule antagonists of the vitamin D receptor (VDR) signaling pathway - cell viability counter screen (AID 743225); conditions: VDR-bla HEK293T viability, CellTiter-Glo luminescence, 16 h; series mostly up to 61 µM; further: on the % scale 0 is the no-effect control and ±100 the full control effect; nearly all actives have a fitted effect of over 50% in size
In short: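 Read-out: CellTiter-Glo luminescence measured 30 min after reagent addition at room temperature. Cells were VDR-bla HEK 293T exposed 16 h at 37C, 5% CO2, to compound with 3 nM final calcitriol agonist.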

[2] = qHTS assay to identify small molecule agonists of the NFkB signaling pathway (AID 1159509; active means well fitted curve in the direction sought with a large enough effect in the signal ratio in the repeat runs, not every such curve was filed as active; the % refers to the signal ratio; further: on the % scale 0 is the no-effect control and ±100 the full control effect); conditions: NFkB-bla ME-180 cells, beta-lactamase FRET ratio, 5 h; series mostly up to 61 µM
In short: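 Readout: FRET fluorescence, 405 nm excitation, 460/530 nm emission; beta-lactamase expression disrupts FRET. Cells: ME-180 stably carrying NF-kB-driven bla reporter. Compound exposure 5 hr, 37 C, 5% CO2.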

[3] = qHTS assay to identify small molecule agonists of the NFkB signaling pathway - cell viability counter screen (AID 1159515; calls by dose curve; further: on the % scale 0 is the no-effect control and ±100 the full control effect; nearly all actives have a fitted effect of over 55% in size); conditions: NFkB-bla ME-180 viability, CellTiter-Glo luminescence, 5 h; series mostly up to 61 µM
In short: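 Cells are seeded (2,000 NFkB-bla ME-180 per well), rested overnight, and dosed with DMSO-dissolved compounds for 5 hr at 37 C. Viability is then read by CellTiter-Glo luminescence after 30 min at room temperature.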

[4] = qHTS assay to identify small molecule agonists of the endoplasmic reticulum stress response signaling pathway - cell viability counter screen (AID 1159517; calls by dose curve;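 further: HeLa cells carrying an ER stress response element beta-lactamase reporter; on the % scale 0 is the no-effect control and ±100 the full control effect; nearly all actives have a fitted effect of over 50% in size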); conditions: ESRE-bla HeLa viability, CellTiter-Glo luminescence, 5 h; series mostly up to 61 µM
In short: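 After overnight attachment, ESRE-bla HeLa cells were treated with Tox21 library compounds for 5 hr. CellTiter-Glo luminescence, read 30 min post-addition at room temperature, reported viability.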

[5] = qHTS assay to identify small molecule antagonists of the retinoid-related orphan receptor gamma (ROR-gamma) signaling pathway - cell viability counter screen (AID 1159520); conditions: Tet-on RORgamma CHO cells viability, ATP luminescence, 16 h; series mostly up to 92.4 µM; further: on the % scale 0 is the no-effect control and ±100 the full control effect; nearly all actives have a fitted effect of over 50% in size
In short: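 Cytotoxicity was read from cellular ATP (CellTiter-Glo luminescence) after 16 hr at 37 C with 1 uM doxycycline induction. The inducer was added 2 hr after compound transfer to Tet-on ROR gamma CHO cells.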

[6] = biological target: Nuclear receptor ROR-gamma (Homo sapiens) (UniProt P51449); experiment: qHTS assay to identify small molecule antagonists of the retinoid-related orphan receptor gamma (ROR-gamma) signaling pathway (AID 1159521;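 further: CHO cells with doxycycline inducible ROR-gamma driving an RORE luciferase reporter; top concentration of the series differs between compounds; on the % scale 0 is the no-effect control and ±100 the full control effect; nearly all actives have a fitted effect of over 50% in size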); conditions: Tet-on RORgamma CHO cells, RORE-luciferase, 16 h; series mostly up to 42.5 µM
In short: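 CHO Tet-on RORγ, RORE-luc reporter. Cpd 2 h pre-incubation, then dox hyclate 1 uM final, 16 h, 37 C/5% CO2. ONE-Glo luminescence; decrease = antagonist.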

[7] = qHTS assay to identify small molecule agonists of the AP-1 signaling pathway - cell viability counter screen (AID 1159525; calls by dose curve; further: nearly all actives have a fitted effect of over 55% in size); conditions: ME-180 AP-1-bla cells viability, ATP luminescence, 5 h; series mostly up to 76.8 µM
In short: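 Intracellular ATP by Cell Titer Glo luminescence (30 min, RT) in the same ME-180 AP-1-bla wells after the 5 h compound exposure at 37 °C. Normalised to tetra n-octyl ammonium bromide and DMSO controls.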

[8] = qHTS assay to identify small molecule agonists of the AP-1 signaling pathway (AID 1159526; calls by dose curve; further: on the % scale 0 is the no-effect control and ±100 the full control effect); conditions: ME-180 (cervical carcinoma) AP-1-bla reporter, beta-lactamase FRET ratio, 5 h; series mostly up to 35.3 µM
[9] = qHTS assay to identify small molecule agonists of the vitamin D receptor (VDR) signaling pathway - cell viability counter screen (AID 743224); conditions: VDR-bla HEK293T viability, CellTiter-Glo luminescence, 16 h; series mostly up to 62.6 µM
In short: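 Cells: VDR-bla, 2,000/well, settled 4 h. Treatment: compounds in DMSO, 16 h, 37C/5% CO2. Readout: CellTiter-Glo luminescence after 30 min RT.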

[10] = qHTS assay to identify small molecule agonists of the endoplasmic reticulum stress response signaling pathway (AID 1159516; active means well fitted activation curve with a large enough effect in the signal ratio in the repeat runs, not every such curve was filed as active; the % refers to the signal ratio; further: on the % scale 0 is the no-effect control and ±100 the full control effect); conditions: ESRE-bla HeLa, ER stress beta-lactamase reporter, 5 h; series mostly up to 61 µM
In short: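 Cells are seeded at 1,500 per well and incubated overnight. Compounds in DMSO are added for 5 hr at 37 C, then beta-lactamase FRET substrate for 2 hr at room temperature, and fluorescence at 460 and 530 nm is measured.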

C=C(C)CS(=O)(=O)O
inactive: Potency [1] | outcome [2] | outcome [3] | outcome [4] | outcome [5] | Potency [6] | Potency [7] | outcome [8]

O=C1CCCCCCCCCCCN1
inactive: Potency [9] | outcome [2] | outcome [10] | outcome [4] | outcome [5] | Potency [6] | Potency [7] | outcome [8]

O=C1CCCN1C1CCCCC1
inactive: Potency [9] | outcome [2] | outcome [10] | outcome [4] | outcome [5] | Potency [6] | Potency [7] | outcome [8]

N#Cc1ccc(C2CCCc3cncn32)cc1 (stereo not given)
inactive: Potency [9] | outcome [2] | outcome [10] | outcome [4] | outcome [5] | Potency [6] | Potency [7] | outcome [8]

CCCC(=O)O[C@]1(C(=O)CO)CC[C@H]2[C@@H]3CCC4=CC(=O)CC[C@]4(C)[C@H]3[C@@H](O)C[C@@]21C
inactive: Potency [9] | outcome [2] | outcome [10] | outcome [4] | outcome [5] | Potency [6] | Potency [7] | outcome [8]

COC(=O)c1ccc(C)cc1C1=NC(C)(C(C)C)C(=O)N1 (stereo not given)
inactive: Potency [9] | Potency [1] | outcome [2] | outcome [3] | outcome [4] | outcome [5] | Potency [6] | Potency [7] | outcome [8]

CCOC(=O)CC(C)=O
inactive: Potency [9] | outcome [3] | outcome [10] | outcome [4] | outcome [5] | Potency [7] | outcome [8]

COC(=O)c1c(Cl)c(Cl)c(C(=O)OC)c(Cl)c1Cl
inactive: Potency [9] | Potency [1] | outcome [2] | outcome [10] | outcome [4] | outcome [5] | Potency [6] | Potency [7]

Cc1ccc(Cl)cc1Cl
inactive: Potency [9] | Potency [1] | outcome [2] | outcome [10] | outcome [4] | outcome [5] | Potency [6] | Potency [7] | outcome [8]

O=c1cc(-c2ccccc2)oc2ccccc12
inactive: Potency [9] | Potency [1] | outcome [2] | outcome [10] | outcome [4] | outcome [5] | Potency [7] | outcome [8]

CC(C)(O)C(=O)c1ccccc1
inactive: Potency [9] | Potency [1] | outcome [2] | outcome [10] | outcome [4] | outcome [5] | Potency [6] | Potency [7] | outcome [8]

O=C1OC(=O)C2CCCCC12 (stereo not given)
inactive: Potency [1] | outcome [2] | outcome [4] | outcome [5] | Potency [6] | Potency [7] | outcome [8]

COC(=O)c1cc(C(=O)OC)cc(S(=O)(=O)O)c1
inactive: Potency [9] | Potency [1] | outcome [2] | outcome [10] | outcome [4] | outcome [5] | Potency [6] | Potency [7] | outcome [8]

O=c1n(CCO)c(=O)n(CCO)c(=O)n1CCO
inactive: Potency [9] | Potency [1] | outcome [2] | outcome [10] | outcome [4] | outcome [5] | Potency [6] | Potency [7] | outcome [8]

O=C1CCCC(=O)C1
inactive: Potency [9] | Potency [1] | outcome [2] | outcome [4] | Potency [6] | Potency [7] | outcome [8]

CC1(C)CO[C@@H](CC(=O)O)CN1
inactive: Potency [9] | Potency [1] | outcome [2] | outcome [4] | outcome [5] | Potency [6] | Potency [7] | outcome [8]

NCCc1cnc[nH]1
inactive: Potency [9] | Potency [1] | outcome [2] | outcome [10] | outcome [4] | outcome [5] | Potency [6] | Potency [7] | outcome [8]

CC(C)(O)C#CC(C)(C)O
inactive: Potency [9] | Potency [1] | outcome [2] | outcome [10] | outcome [4] | outcome [5] | Potency [6] | Potency [7] | outcome [8]

CC(=O)OCC(=O)[C@@]1(O)CC[C@H]2[C@@H]3CCC4=CC(=O)CC[C@]4(C)[C@H]3C(=O)C[C@@]21C
inactive: Potency [9] | outcome [3] | outcome [10] | outcome [4] | outcome [5] | Potency [6] | Potency [7] | outcome [8]

NC(=O)Nc1ccccc1
inactive: Potency [9] | Potency [1] | outcome [2] | outcome [10] | outcome [4] | Potency [6] | Potency [7] | outcome [8]

CC/C=C\CC/C=C/CO
inactive: Potency [9] | outcome [3] | outcome [10] | outcome [4] | Potency [6] | Potency [7] | outcome [8]

CCSC(=O)N(CC(C)C)CC(C)C
inactive: Potency [9] | Potency [1] | outcome [2] | outcome [10] | outcome [4] | outcome [5] | Potency [6] | Potency [7] | outcome [8]

N=c1nc(N2CCCCC2)cc(N)n1O
inactive: Potency [9] | Potency [1] | outcome [2] | outcome [10] | outcome [4] | outcome [5] | Potency [6] | Potency [7] | outcome [8]

C/C=C(\C)C#N
inactive: Potency [9] | Potency [1] | outcome [2] | outcome [10] | outcome [4] | outcome [5] | Potency [6] | Potency [7] | outcome [8]

CC(C)(c1ccc(O)cc1)c1ccc(O)cc1
inactive: Potency [9] | Potency [1] | outcome [2] | outcome [10] | outcome [4] | outcome [5] | Potency [7] | outcome [8]

C[C@H](NC(CCc1ccccc1)C(=O)O)C(=O)N1CCC[C@H]1C(=O)O (stereo not given in full)
inactive: Potency [9] | Potency [1] | outcome [2] | outcome [10] | outcome [4] | Potency [6] | Potency [7] | outcome [8]

CCCCC(CC)COC(=O)c1ccccc1O (stereo not given)
inactive: Potency [9] | Potency [1] | outcome [2] | outcome [10] | outcome [4] | outcome [5] | Potency [6] | Potency [7] | outcome [8]

CCCCCSCCCCC
inactive: Potency [9] | Potency [1] | outcome [2] | outcome [10] | outcome [4] | outcome [5] | Potency [6] | Potency [7] | outcome [8]

O=C[C@H](O)[C@@H](O)[C@H](O)[C@H](O)CO
inactive: Potency [9] | Potency [1] | outcome [10] | outcome [4] | outcome [5] | Potency [6] | Potency [7] | outcome [8]

O=[N+]([O-])c1ccc(F)cc1F
inactive: Potency [9] | Potency [1] | outcome [2] | outcome [4] | Potency [6] | Potency [7] | outcome [8]

NC(=O)c1cn(Cc2c(F)cccc2F)nn1
inactive: Potency [9] | Potency [1] | outcome [2] | outcome [10] | outcome [4] | outcome [5] | Potency [6] | Potency [7] | outcome [8]

CCCN1CCCC[C@H]1C(=O)Nc1c(C)cccc1C
inactive: Potency [9] | Potency [1] | outcome [2] | outcome [10] | outcome [4] | outcome [5] | Potency [6] | Potency [7] | outcome [8]

CCC(C)S (stereo not given)
inactive: activity change, negative = cytotoxicity [9] 8.62% [at 2.7 µM] | activation [2] 0.0323% [at 3.11 µM] | activity change, negative = cytotoxicity [4] 12.1% [at 3.11 µM] | activity, negative = cytotoxicity [5] -0.272% [at 3.27 µM] | activity change, negative = inhibition [6] 4.64% [at 3.27 µM] | viability change, negative = cytotoxic [7] 5.51% [at 2.72 µM] | activation [8] -2.17% [at 2.72 µM]

CC(=O)Nc1c(I)cc(I)c(C(=O)O)c1I
inactive: Potency [9] | Potency [1] | outcome [2] | outcome [10] | outcome [4] | outcome [5] | Potency [6] | Potency [7] | outcome [8]

Cc1c(O)cccc1O
inactive: Potency [9] | outcome [2] | outcome [4] | outcome [5] | Potency [6] | Potency [7] | outcome [8]

Cc1[nH]c(=O)c(C#N)cc1-c1ccc2nccn2c1
inactive: Potency [9] | Potency [1] | outcome [2] | outcome [10] | outcome [4] | outcome [5] | Potency [6] | Potency [7] | outcome [8]

CCn1ccnc1CC1COc2ccccc2O1 (stereo not given)
inactive: Potency [9] | Potency [1] | outcome [2] | outcome [10] | outcome [4] | outcome [5] | Potency [6] | Potency [7] | outcome [8]

Cc1ccc(=O)n(-c2ccccc2)c1
inactive: Potency [9] | Potency [1] | outcome [2] | outcome [10] | outcome [4] | outcome [5] | Potency [6] | Potency [7] | outcome [8]

NS(=O)(=O)c1ccc(C(=O)O)cc1
inactive: Potency [9] | Potency [1] | outcome [2] | outcome [4] | outcome [5] | Potency [6] | Potency [7] | outcome [8]

Cc1cccc(C)c1NC(=O)C(C)N (stereo not given)
inactive: Potency [9] | Potency [1] | outcome [2] | outcome [10] | outcome [4] | Potency [6] | Potency [7] | outcome [8]

COc1ccccc1OCC(O)CN1CCN(CC(=O)Nc2c(C)cccc2C)CC1 (stereo not given)
inactive: Potency [9] | Potency [1] | outcome [2] | outcome [10] | outcome [4] | outcome [5] | Potency [6] | Potency [7] | outcome [8]

From PubChem BioAssay (Tox21)
